From PubChem
Only some compounds are listed: those with a hit (about 1% of all), similar ones and a draw of the others.
Proteasome disasm = blocks ATP-dependent breakdown of the yeast 26S proteasome. 0.2% of 24,000 active. inhibition of disassembly, % (test concentration not listed). anti-FLAG beads, GFP-proteasome disassembly, flow cytometry. AID 751;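 active means inhibition of disassembly above about 33%, limit read from the data; inconclusive means likely self-fluorescent, control bead median signal at least 40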;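 further: plate controls were ATP control with full disassembly for no effect and ATP-gamma-S intact proteasomes for full effect; higher percent means more bead fluorescence retained so stronger block of disassembly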
LNCaP diff act = LNCaP prostate cell differentiation activation. AID 795. flow cytometry side scatter, 4 d. 0.56% of 24,000 active. side scatter shift, % at 10 µM;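 active means side scatter shift above 30%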;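 further: androgen-responsive LNCaP prostate cancer cells in charcoal-stripped serum medium; percent of cells past a gate set so DMSO wells show 10% shift; higher shift means more granular cells and more differentiation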
QS inhibitor = blocks AIP-induced quorum sensing reporter in S. aureus; S. aureus RN6390 RNAIII-GFP reporter, flow cytometry 3 h; inhibition, % at 2 µM; 0.3% of 24,000 active; AID 527;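 active means share of bacteria positive for the green fluorescent reporter and its mean brightness both inhibited by 50% or more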;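 further: 0% = AIP-stimulated control and 100% = unstimulated bacteria without AIP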
The depositor's hits bear a star; ? = inconclusive; nt = no result shown.

SMILES | Proteasome disasm | LNCaP diff act | QS inhibitor
Cc1cccn2c(=O)c3cc(C(=O)N4CCc5ccccc54)n(C)c3nc12 | -1 | 11 | -4
Cc1ccc2nc(NC(=O)C(NS(=O)(=O)c3cccc4nsnc34)C(C)C)sc2c1 (stereo not given) | nt | nt | 7
O=C(CN1C(=O)CC(c2ccco2)Sc2ccccc21)Nc1ccc2c(c1)OCCO2 (stereo not given) | 0 | 16 | 83*
COc1ccc(N(CC(=O)Nc2nc3ccc(C)cc3s2)S(=O)(=O)c2c(C)nn(C)c2C)cc1 | 1 | 6 | 66*
CCOC(=O)C1=C(C)NC(=O)C(C#N)C1c1ccco1 (stereo not given) | -1 | 2 | -1
Cc1ccc(C2=Nc3ccccc3NC(C)(c3ccc(C)o3)C2)o1 (stereo not given) | 2 | 35* | 0
COc1ccc(C2C3=C(CCCC3=O)Nc3nc(C(F)(F)F)nn32)c(OC)c1OC (stereo not given) | -1 | 13 | -7
CCN1CCN(c2cc(C)c3cc(NC(=O)c4ccncc4)ccc3n2)CC1 | 1 | 11 | -5
Cn1c(C(=O)NCCCN2CCN(c3ccccc3F)CC2)cc2c(=O)n(C)c3ccccc3c21 | -2 | 70* | -2
CC(=O)c1cccc(S(=O)(=O)NCC(c2ccco2)N2CCCCC2)c1 (stereo not given) | 4 | 10 | -2
CCOc1cccc2cc(-c3cn4cc(C)ccc4n3)c(=O)oc12 | -2 | 57* | 0
CC(C)NC(=O)c1cnc(N2CCN(c3ccccn3)CC2)c2ccccc12 | -4 | 23 | -2
Cc1oc(-c2ccc(Cl)cc2)nc1CN1CCC(C(=O)NCCCN2CCOCC2)CC1 | 3 | 63* | 8
Cc1nc2sccn2c1-c1csc(NCc2ccccc2)n1 | 2 | 10 | 43
CCN(CCNC(=O)C1CCN(Cc2nc(-c3ccc(Cl)cc3)oc2C)CC1)c1ccccc1 | 3 | 66* | 1
Cc1nn(Cc2ccc(Cl)cc2)c(C)c1NC(=O)C1CC=CCC1C(=O)O (stereo not given) | 0 | 4 | -2
CN1C2C=C3C(C#N)=C(N)C(C#N)(C#N)[C@@H](c4ccc(Cl)cc4)[C@@H]3C1CC2 (stereo not given in full) | -1 | 8 | -4
Cn1nc(-c2ccc(Cl)cc2)c2cc(C(=O)NCCCN3CCCC3)sc21 | 2 | 62* | -1
Cc1nc(NC2=NCN(CC3CCCO3)CN2)nc2ccccc12 (stereo not given) | ? | 9 | -2
CCN(CCNC(=O)C1CCN(Cc2nc(-c3cccc(Cl)c3)oc2C)CC1)c1ccccc1 | 0 | 24 | 4
CCOC(=O)C1=C(C)N=c2s/c(=C\c3cccn3C)c(=O)n2C1c1cccc(OC)c1OC (stereo not given) | 14 | 11 | 6
CCOc1cccc2cc(-c3nnc(NCc4ccco4)s3)c(=O)oc12 | -1 | 9 | 0
COc1c(S(=O)(=O)n2nc(C)cc2C)ccc(Cl)c1Cl | -2 | 2 | 0
COc1ccc(-c2cc3ccccc3n2CC(O)CN2CCN(CCO)CC2)cc1 (stereo not given) | -1 | 8 | 1
Cc1c(C)[n+](=O)c2c(n1[O-])CCCCC2 | -1 | 6 | 0
SMILES | Proteasome disasm | LNCaP diff act | QS inhibitor
CC(=O)Nc1sc2c(c1C#N)CCCCC2 | -4 | 9 | -2
COc1ccccc1N1CCN(C(=O)c2ccc(CS(=O)(=O)c3ccccc3OC)o2)CC1 | 0 | 6 | -2
CCc1cccc(NC2c3ccccc3C(=O)N2c2cccnc2)c1 (stereo not given) | -1 | 11 | -2
CCc1ccc(-c2nc(CN3CCC(C(=O)NCCN(CC)c4ccccc4)CC3)c(C)o2)cc1 | 0 | 32* | 10
COC(=O)c1ccc2c(c1)N(Cc1nc(-c3ccc(Cl)cc3)oc1C)C(=O)C1CCCN21 (stereo not given) | 138* | 17 | 3
CCN1CCCC1CNC(=O)c1nn(-c2ccc(C)cc2)c(=O)c2c1c1ccccc1n2C (stereo not given) | 14 | 32* | -1
CCCN1Cc2cccc(C(=O)Nc3ccc(CN4CCCC4)cc3)c2C1=O | 102* | 4 | -9
COc1ccc(-c2cc(C(F)(F)F)nc(N3CCCCCC3)n2)cc1 | 1 | 10 | -1
Cc1cc(C)nc(N2CCC(C(=O)NCc3cccc(C(F)(F)F)c3)CC2)n1 | 1 | 16 | 0
Cc1cc(C)nc(N2CCC(C(=O)Nc3ccc(Oc4ccccc4)cc3)CC2)n1 | 1 | 33* | 1
OCCN1CCN(c2ncnc3ccc(Br)cc23)CC1 | -1 | 3 | -4
O=C(CN1C(=O)CCSc2ccccc21)Nc1ccc2c(c1)OCCO2 | -1 | 6 | -3
Cn1c(C(=O)NCCCN2CCOCC2)cc2c(=O)n(C)c3ccccc3c21 | -5 | 13 | -4
Clc1cccc(N2CCN(Cc3nc(-c4ccccc4)no3)CC2)c1 | 1 | 7 | 0
Cc1c(O)c(CN2CCCC(C)C2)cc2c3c(c(=O)oc12)CCC3 (stereo not given) | -2 | 12 | 0
CCOC(=O)N1CCC(NC(=O)c2cccc3c2C(=O)N(Cc2cccnc2)C3)CC1 | -2 | 14 | -1
Cc1oc(-c2ccc(Cl)cc2)nc1CN1CCC(C(=O)N2CCN(c3ccccn3)CC2)CC1 | 3 | 43* | 0
O=C(Nc1cccc(F)c1)C1C2C=CC3(CN(CCCN4CCOCC4)C(=O)C13)O2 (stereo not given) | 0 | 4 | -1
CC1CCN(CCNC(=O)c2ccc3c(=O)n(CCc4ccccc4)c(=O)[nH]c3c2)CC1 | 9 | 5 | 3
CCN1CCCC1CNC(=O)c1cc2c(-c3cccc(OC)c3)nn(C)c2s1 (stereo not given) | 17 | 23 | 1
O=C(NCCCN1CCOCC1)c1cc(-c2ccc3c(c2)OCO3)nc2ccccc12 | 1 | 12 | -4
Cc1ccc2c(c1)NC(=O)C(CC(=O)NCCCN1CCCCC1)O2 (stereo not given) | 0 | 11 | 0
COc1ccccc1CNC(=O)c1cc2c(=O)n(C)c3ccccc3c2n1C | 0 | 17 | 0
CCN1CCCC1CNC(=O)c1cc2c(-c3ccc(Cl)cc3)nn(C)c2s1 (stereo not given) | 3 | 64* | 3
CCN1CCN(c2cc(C)c3cc(NC(=O)c4ccc(Br)o4)ccc3n2)CC1 | 0 | 53* | -4
SMILES | Proteasome disasm | LNCaP diff act | QS inhibitor
CCOC(=O)c1cnn(-c2cc(C)c3cc(C)cc(C)c3n2)c1N | -2 | 32* | -4
Cc1ccc(-c2noc(CCC(=O)NCCCN3CCN(c4ccc(F)cc4)CC3)n2)cc1 | 0 | 38* | -2
Cc1ccc(-c2noc(CCC(=O)NCCCN3CCN(c4cccc(Cl)c4)CC3)n2)cc1 | 0 | 44* | 1
COc1ccc(-c2noc(CCC(=O)NCCCN3CCC(C)CC3)n2)cc1 | 4 | 2 | -2
CC1CCc2cc(F)cc3c(O)c(C(=O)Nc4cnccn4)c(=O)n1c23 (stereo not given) | -1 | 8 | 0
c1ccc(N2CCN(c3nnc(Cc4cccnc4)c4ccccc34)CC2)nc1 | 1 | 30* | 2
Clc1ccc(Cn2c(CN3CCCC3)nc3ccccc32)cc1 | 1 | 2 | 4
COc1ccc(N(CC(=O)Nc2cccc(OC)c2)S(=O)(=O)c2c(C)nn(C)c2C)cc1 | 0 | 16 | 0
COc1ccc(-c2cc(C(F)(F)F)nc(N3CCN(C)CC3)n2)cc1 | 4 | 43* | 3
CCc1ccc(-c2nc(CN3CCC(C(=O)N4CCN(c5ccccn5)CC4)CC3)c(C)o2)cc1 | 1 | 3 | 2
CCOC(=O)C1CCN(C(=O)C2CCN(S(=O)(=O)c3cc(Cl)ccc3Cl)CC2)CC1 | 0 | 13 | -1
